The record followed here is PubChem BioAssay (NCATS).

Where “and” joins values, the source holds several entries; their conditions need not be identical. Identical values can stand only once. Unmarked numbers belong to inactive results. Results filed as inconclusive are left out. Calls of active or inactive are those of the source. Unless noted, calls come from the whole dose curve.

The target of experiment [1] is Cytochrome P450 1A2 (Homo sapiens) (UniProt P05177). The experiment can be described thus: p450-cyp1a2 (AID 410).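 For activity change, negative = inhibition: -100% = full effect of reference inhibitor.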 Note: potency is the fitted concentration of half-maximal effect. A digest of the protocol: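 O-Demethylation of luciferin 6' methyl ether by human CYP1A2 is monitored as luciferase luminescence. Substrate sits at Km (100uM); enzyme is 20nM. Values are scaled to 57 uM furafylline as maximal inhibition.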
Sequence of Cytochrome P450 1A2 (Homo sapiens) (P05177 whole entry, looked up): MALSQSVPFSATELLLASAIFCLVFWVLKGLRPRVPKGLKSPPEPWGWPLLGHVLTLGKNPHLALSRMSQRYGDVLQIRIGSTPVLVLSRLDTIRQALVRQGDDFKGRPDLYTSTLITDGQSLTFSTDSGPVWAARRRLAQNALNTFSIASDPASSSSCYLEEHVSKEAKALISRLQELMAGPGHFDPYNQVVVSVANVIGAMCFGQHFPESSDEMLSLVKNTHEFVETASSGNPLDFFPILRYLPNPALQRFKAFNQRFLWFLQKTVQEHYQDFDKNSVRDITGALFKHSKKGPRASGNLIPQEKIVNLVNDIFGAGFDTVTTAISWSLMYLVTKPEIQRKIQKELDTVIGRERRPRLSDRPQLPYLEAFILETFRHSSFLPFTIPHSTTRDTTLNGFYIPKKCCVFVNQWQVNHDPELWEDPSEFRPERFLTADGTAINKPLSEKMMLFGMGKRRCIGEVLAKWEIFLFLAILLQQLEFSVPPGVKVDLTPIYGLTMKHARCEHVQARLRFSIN
Experiment [2] concerns the target Glucocorticoid receptor (Homo sapiens) (UniProt P04150). Kind of experiment: GR-GFP Redistribution (AID 450;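 active = compounds whose dose series gives a full or clear partial fitted curve of increased nuclear translocation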; note: potency is the fitted concentration of half-maximal effect). Conditions: U2OS GR-GFP nuclear translocation, laser cytometry, 2 h.
The target is the same in experiment [3]. The experiment can be described thus: GR-EFC Redistribution (AID 451). Note: potency is the fitted concentration of half-maximal effect. The settings on record: CHO-K1 GR-EFC translocation, beta-gal luminescence, 2 h. A digest of the protocol:
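Translocation of GR-ED fusion to nuclear EA restores b-gal, read by luminescence after 1 h room-temperature detection. Engineered CHO-K1 biosensor cells, 1,000/well, exposed 2 h at 37 C to titrations up to 46 uM final.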

The target of experiment [4] is DNA dC->dU-editing enzyme APOBEC-3G (Homo sapiens) (UniProt Q9HC16). Kind of experiment: qHTS for inhibitors of Vif-A3G interactions: Validation (AID 588379; active = well fitted curve in the direction sought with a large enough effect; an effect the other way counts as inactive or inconclusive; note: 0% is about no effect). An outline of the steps:
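Yellow fluorescence (Ex 488, Em 500-530) of Vif-coexpressing HeLa A3G-eYFP cells, scanned by Acumen cytometer, reports blocked A3G degradation. Cells plated at 700/well overnight at 37 deg C before compound addition, then a further overnight compound incubation at 37 deg C.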
In general terms: In qHTS, concentration-response curves come from the screen itself.

For experiment [5], the target named is Bile acid receptor (Homo sapiens) (UniProt Q96RI1). Kind of experiment: qHTS assay for small molecule agonists of farnesoid X receptor signaling (AID 588527).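 Note: 0% = vehicle basal and 100% = reference agonist.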 The settings on record: HEK293T FXR-UAS-bla, beta-lactamase ratio, 16 h; active compounds read high. An outline of the steps:
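Read-out: beta-lactamase reporter fluorescence with CCF4 substrate in GeneBLAzer FXR-UAS-bla HEK293T cells, after 16 h compound exposure at 37 C. Response scaled between DMSO basal (0%) and chenodeoxycholic acid at 100 uM (100%).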

Experiment [6] deals with Cytochrome P450 3A4 (Homo sapiens) (UniProt P08684). The experiment can be described thus: qHTS Assay for Activators of Cytochrome P450 3A4 (AID 885; active = well fitted curve in the direction sought with a large enough effect; an effect the other way counts as inactive or inconclusive; note: nearly all actives have a fitted effect of over 65% in size). An outline of the steps:
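Activators are scored by enhanced luminescence from CYP3A4 conversion of luciferin-PPXE (25uM, equal to KM) to luciferin, after 60 min at RT with an NADPH-regenerating system.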

Experiment [7] is described as follows: qHTS assay to identify small molecules that stimulate interleukin-8 (IL-8) secretion (AID 651758; active = well fitted activation curve with a large enough effect in the signal ratio; the % refers to the signal ratio; note: 0% is about no effect). A digest of the protocol:
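Secreted IL-8 measured homogeneously by TR-FRET (two labelled anti-IL-8 antibodies, 1-3 h at room temperature) after a 16 h, 37 C compound treatment of THP-1 cells at 2000 cells/well.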

Experiment [8] can be described thus: qHTS assay for small molecule activators of the nuclear factor-kappa B (NF-kB) signaling pathway (AID 651749; active = well fitted activation curve with a large enough effect in the signal ratio; the % refers to the signal ratio; note: % of control where 0% means no effect). Conditions: NF-kB-bla ME-180 cells, beta-lactamase FRET ratio, 16 h; activation: active compounds read high. An outline of the steps:
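Activation measured after 16 hr compound treatment at 37C, 5% CO2, of 2,000 ME-180 cells/well stably expressing an NF-kB response element–driven beta-lactamase reporter, via FRET-disruption fluorescence.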

Experiment [9] concerns the target Lysosomal acid glucosylceramidase (Homo sapiens) (UniProt P04062). Kind of experiment: Glucocerebrosidase-p2 (AID 348; in the data active = potency below about 10 µM; note: potency is the fitted concentration of half-maximal effect). The settings on record: purified GBA, blue fluorogenic substrate, 40 min. A digest of the protocol:
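Normal human glucocerebrosidase (0.2 nM) with blue fluorogenic substrate (80 uM final) in citrate/phosphate pH 5.9 with 10mM sodium taurocholate, 0.01% tween-20; 40 min RT, NaOH/glycine stop; fluorescence Ex 365/Em 440; AC50 from a titration from 0.6 nM upwards.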

Experiment [10] is described as follows: AP1 Signaling Pathway (AID 357; active = well fitted curve in either direction with a large enough effect, not every such curve was filed as active;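 note: ME-180 reporter cells stimulated with EGF at its EC50 level; % is set by controls: 0 for no effect and ±100 for the full control effect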). A digest of the protocol:
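In this screen, ME-180 cells in Opti-MEM with 0.5% dialyzed FBS received EC50 EGF and compound titrations for 5 h. AP-1 reporter beta-lactamase was detected via CCF4 ratio, giving AC50 for positive and negative modulators.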

Experiment [11] is described as follows: Stat Signaling Pathway (AID 446; active = well fitted curve in either direction with a large enough effect, not every such curve was filed as active;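 note: ME-180 cervical cancer cells given 40 pM IL-6 alongside compound; SIE-controlled beta-lactamase reporter measured as 460/530 nm FRET emission ratio; % is set by controls: 0 for no effect and ±100 for the full control effect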). A digest of the protocol:
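Emission at 460 and 530 nm (excitation 405 nm) reports SIE-controlled beta-lactamase in ME-180 cells. Cells received compound with 40 pM IL-6 for 5 hrs at 37 C; data scaled between 300 pM IL-6 and 125 nM JAK-inhibitor controls.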

Experiment [12] addresses 3',5'-cyclic-AMP phosphodiesterase 4B (Homo sapiens) (UniProt Q07343). Kind of experiment: qHTS Assay for Inhibitors of PDE-IV (AID 607; active = well fitted activation curve with a large enough effect in the main read-out, with a control signal flat, not every such curve was filed as active; note: % of control where 0% means no effect). A digest of the protocol:
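The readout is membrane depolarisation from a cAMP-sensing CNG channel, detected with a potential dye at ex 535/em 590. Cells were HEK293-derived (endogenous PDE-IV) at 1000 cells/well, titrated up to 22.9 uM final.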

Experiment [13] can be described thus: Confirmation and Secondary Assay for Modulators of Hemoglobin Beta Chain Splicing at IVS2 654 locus (AID 910; active = well fitted curve in the direction sought with a large enough effect; an effect the other way counts as inactive or inconclusive;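 note: HeLa cells stably carrying EGFP split by mutant beta-globin IVS2-654 intron; per-well total GFP intensity by laser scanning cytometry after 2-day treatment; % of control where 0% means no effect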). A digest of the protocol: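 Readout: per-well total peak green fluorescence (488 nm ex, 500–520 nm em) from objects 5–250 µm, reflecting correct splicing of an EGFP-654 reporter. Compounds were applied for 2 days at 37 °C to overnight-plated HeLa EGFP-654 cells; controls were DMSO and 500 nM IVS2-654 PNA.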

Experiment [14] can be described thus: Confirmation and Secondary Assay for Modulators of Hemoglobin Beta Chain Splicing at IVS2 705 locus (AID 930; active = well fitted curve in the direction sought with a large enough effect; an effect the other way counts as inactive or inconclusive;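 note: HeLa cells stably expressing the EGFP-705 splicing reporter; % of control where 0% means no effect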). An outline of the steps: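 HeLa cells stably carrying EGFP interrupted by mutant beta-globin IVS2-705 intron (CMV-driven) were seeded at 500 cells/well, treated next day with compound for 2 days at 37C; corrected splicing restores EGFP, read as total peak GFP intensity per well.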

The target of experiment [15] is Ubiquitin carboxyl-terminal hydrolase 1 (Homo sapiens) (UniProt O94782). Kind of experiment: Inhibitors of USP1/UAF1: Pilot qHTS (AID 504865; active = well fitted curve in the direction sought with a large enough effect; an effect the other way counts as inactive or inconclusive;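 note: rhodamine fluorescence freed from ubiquitin-rhodamine substrate followed over time; top concentration of the series differs between compounds; % is set by controls: 0 for no effect and ±100 for the full control effect; nearly all actives have a fitted effect of over 35% in size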). An outline of the steps: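 Deubiquitinase activity followed as kinetic rhodamine fluorescence release from 150 nM Ub-Rho. 1 nM USP1/UAF1 with compound, after 15 min room-temperature preincubation, in HEPES pH 7.8 buffer containing TCEP, EDTA, BSA and Tween-20.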
Sequence of Ubiquitin carboxyl-terminal hydrolase 1 (Homo sapiens) (O94782 whole entry, looked up): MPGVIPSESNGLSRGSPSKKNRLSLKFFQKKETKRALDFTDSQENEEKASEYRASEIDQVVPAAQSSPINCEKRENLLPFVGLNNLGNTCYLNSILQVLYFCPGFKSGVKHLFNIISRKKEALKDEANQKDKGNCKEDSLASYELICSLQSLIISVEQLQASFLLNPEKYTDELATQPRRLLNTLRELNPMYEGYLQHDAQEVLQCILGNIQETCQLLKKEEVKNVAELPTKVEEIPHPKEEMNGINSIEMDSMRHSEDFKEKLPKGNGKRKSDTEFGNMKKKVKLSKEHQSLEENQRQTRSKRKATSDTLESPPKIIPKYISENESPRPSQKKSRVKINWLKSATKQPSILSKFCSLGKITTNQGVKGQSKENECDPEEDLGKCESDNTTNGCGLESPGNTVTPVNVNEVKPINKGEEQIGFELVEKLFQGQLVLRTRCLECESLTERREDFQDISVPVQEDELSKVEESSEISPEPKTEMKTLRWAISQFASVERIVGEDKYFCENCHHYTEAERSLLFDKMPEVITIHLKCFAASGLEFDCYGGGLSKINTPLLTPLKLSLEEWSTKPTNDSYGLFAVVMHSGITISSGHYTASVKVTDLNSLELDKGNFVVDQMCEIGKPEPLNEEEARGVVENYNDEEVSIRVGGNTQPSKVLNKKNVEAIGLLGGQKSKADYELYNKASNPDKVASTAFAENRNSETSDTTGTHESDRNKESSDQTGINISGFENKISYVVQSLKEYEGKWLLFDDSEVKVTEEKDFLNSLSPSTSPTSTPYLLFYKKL

For experiment [16], the target named is Androgen receptor (Homo sapiens) (UniProt P10275). Kind of experiment: qHTS assay for small molecule agonists of androgen receptor signaling (AID 588515; active = well fitted curve in the direction sought with a large enough effect in the signal ratio, with a control signal flat; the % refers to the signal ratio; note: % is set by controls: 0 for no effect and ±100 for the full control effect). Conditions: AR-UAS-bla HEK293, beta-lactamase ratio, agonist 16 h; active compounds read high. An outline of the steps:
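Stimulation of an AR-responsive β-lactamase reporter in GripTite HEK293 cells was measured after 16 h compound exposure at 37 °C, via CCF4 fluorescence after 2 h RT. EC50 from Hill fits, normalized to R1881 at 30 nM.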

The target is the same in experiment [17]. Kind of experiment: qHTS assay for small molecule antagonists of androgen receptor signaling (AID 588516; active = well fitted curve in the direction sought with a large enough effect in the signal ratio, with a control signal flat, not every such curve was filed as active; the % refers to the signal ratio; note: % is set by controls: 0 for no effect and ±100 for the full control effect). An outline of the steps: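 Antagonist mode: inhibition of R1881-stimulated (10 nM final) bla reporter in GeneBLAzer AR HEK 293 cells, 16 h at 37C, compounds titrated. IC50 and efficacy from Hill-equation fits of 405/460–530 nm FRET ratios.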
Experiment [18] in a line: NFAT Signaling Pathway (AID 444; active = well fitted curve in either direction with a large enough effect, not every such curve was filed as active). Conditions: Jurkat NFAT-bla M1, carbachol, beta-lactamase ratio, 5 h; at 17.2 µM (top of the series). An outline of the steps:
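Read-out: CCF4 FRET ratio (460 nm/530 nm) after 1 h RT dye loading, used for %activity and AC50 from titration series. Cells: Jurkat NFAT-β-lactamase/M1 line, treated with compound plus 1 uM carbachol for 5 h, 37 °C.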

Sequence of Glucocorticoid receptor (Homo sapiens) (P04150 whole entry, looked up): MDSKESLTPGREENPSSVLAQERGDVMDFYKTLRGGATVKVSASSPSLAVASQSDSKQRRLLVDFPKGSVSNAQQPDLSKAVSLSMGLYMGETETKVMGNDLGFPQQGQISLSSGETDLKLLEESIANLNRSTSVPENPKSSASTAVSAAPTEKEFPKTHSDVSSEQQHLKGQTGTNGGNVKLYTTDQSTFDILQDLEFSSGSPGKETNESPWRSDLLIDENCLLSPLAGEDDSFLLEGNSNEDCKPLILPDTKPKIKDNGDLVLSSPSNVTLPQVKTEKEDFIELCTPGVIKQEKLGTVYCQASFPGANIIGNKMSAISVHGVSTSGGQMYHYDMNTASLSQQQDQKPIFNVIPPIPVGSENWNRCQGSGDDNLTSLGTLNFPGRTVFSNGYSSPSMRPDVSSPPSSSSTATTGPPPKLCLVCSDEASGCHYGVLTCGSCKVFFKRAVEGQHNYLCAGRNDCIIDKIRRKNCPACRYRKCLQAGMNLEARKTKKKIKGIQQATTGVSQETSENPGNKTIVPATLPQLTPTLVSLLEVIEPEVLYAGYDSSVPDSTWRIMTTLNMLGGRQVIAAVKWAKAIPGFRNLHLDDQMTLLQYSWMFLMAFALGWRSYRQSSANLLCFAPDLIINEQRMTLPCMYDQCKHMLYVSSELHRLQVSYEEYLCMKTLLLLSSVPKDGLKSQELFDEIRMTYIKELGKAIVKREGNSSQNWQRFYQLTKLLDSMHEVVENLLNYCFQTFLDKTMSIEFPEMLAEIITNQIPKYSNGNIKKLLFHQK
Sequence of 3',5'-cyclic-AMP phosphodiesterase 4B (Homo sapiens) (Q07343 whole entry, looked up): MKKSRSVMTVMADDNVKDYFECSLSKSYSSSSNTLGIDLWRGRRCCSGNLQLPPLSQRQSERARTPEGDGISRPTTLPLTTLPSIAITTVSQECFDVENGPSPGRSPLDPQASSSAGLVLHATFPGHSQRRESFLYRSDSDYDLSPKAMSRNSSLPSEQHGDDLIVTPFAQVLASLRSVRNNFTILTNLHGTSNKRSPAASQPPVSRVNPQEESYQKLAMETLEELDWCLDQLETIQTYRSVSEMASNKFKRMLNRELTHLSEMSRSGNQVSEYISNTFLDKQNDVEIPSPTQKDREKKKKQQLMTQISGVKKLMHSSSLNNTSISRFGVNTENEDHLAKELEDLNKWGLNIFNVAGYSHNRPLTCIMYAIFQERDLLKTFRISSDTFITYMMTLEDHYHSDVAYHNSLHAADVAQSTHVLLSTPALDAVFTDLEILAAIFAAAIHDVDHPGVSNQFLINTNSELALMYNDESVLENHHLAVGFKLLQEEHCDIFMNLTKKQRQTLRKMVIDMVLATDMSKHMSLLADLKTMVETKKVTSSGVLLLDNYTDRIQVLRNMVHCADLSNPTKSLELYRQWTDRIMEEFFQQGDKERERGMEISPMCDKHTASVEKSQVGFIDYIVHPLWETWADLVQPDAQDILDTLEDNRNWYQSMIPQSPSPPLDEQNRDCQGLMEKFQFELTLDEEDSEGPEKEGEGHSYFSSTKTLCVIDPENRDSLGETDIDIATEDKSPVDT
Sequence of Bile acid receptor (Homo sapiens) (Q96RI1 whole entry, looked up): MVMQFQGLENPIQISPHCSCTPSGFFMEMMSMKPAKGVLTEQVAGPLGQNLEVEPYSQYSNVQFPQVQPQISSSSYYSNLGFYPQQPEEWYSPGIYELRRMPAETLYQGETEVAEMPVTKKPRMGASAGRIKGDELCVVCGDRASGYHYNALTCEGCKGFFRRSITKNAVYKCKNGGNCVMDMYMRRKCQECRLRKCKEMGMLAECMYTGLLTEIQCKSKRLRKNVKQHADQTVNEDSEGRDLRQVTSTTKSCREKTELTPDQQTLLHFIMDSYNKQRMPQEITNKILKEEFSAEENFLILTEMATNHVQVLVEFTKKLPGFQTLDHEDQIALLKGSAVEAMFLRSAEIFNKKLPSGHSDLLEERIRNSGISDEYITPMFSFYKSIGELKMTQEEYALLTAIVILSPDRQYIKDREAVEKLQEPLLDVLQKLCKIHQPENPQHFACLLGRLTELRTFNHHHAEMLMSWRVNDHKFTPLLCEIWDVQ
Sequence of Lysosomal acid glucosylceramidase (Homo sapiens) (P04062 whole entry, looked up): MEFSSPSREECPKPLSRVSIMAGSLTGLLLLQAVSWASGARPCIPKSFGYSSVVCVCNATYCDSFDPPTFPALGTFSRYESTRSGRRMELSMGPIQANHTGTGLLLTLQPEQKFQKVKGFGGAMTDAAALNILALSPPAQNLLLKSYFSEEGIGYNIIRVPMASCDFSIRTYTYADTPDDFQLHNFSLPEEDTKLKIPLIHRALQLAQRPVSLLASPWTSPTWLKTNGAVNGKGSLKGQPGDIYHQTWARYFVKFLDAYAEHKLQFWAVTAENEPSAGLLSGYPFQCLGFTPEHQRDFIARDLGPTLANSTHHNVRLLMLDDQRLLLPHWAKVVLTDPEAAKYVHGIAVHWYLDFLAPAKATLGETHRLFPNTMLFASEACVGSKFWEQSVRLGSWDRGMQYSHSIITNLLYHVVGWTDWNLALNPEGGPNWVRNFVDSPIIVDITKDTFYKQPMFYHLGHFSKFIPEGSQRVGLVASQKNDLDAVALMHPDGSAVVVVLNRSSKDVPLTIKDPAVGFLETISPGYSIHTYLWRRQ
Sequence of Cytochrome P450 3A4 (Homo sapiens) (P08684 whole entry, looked up): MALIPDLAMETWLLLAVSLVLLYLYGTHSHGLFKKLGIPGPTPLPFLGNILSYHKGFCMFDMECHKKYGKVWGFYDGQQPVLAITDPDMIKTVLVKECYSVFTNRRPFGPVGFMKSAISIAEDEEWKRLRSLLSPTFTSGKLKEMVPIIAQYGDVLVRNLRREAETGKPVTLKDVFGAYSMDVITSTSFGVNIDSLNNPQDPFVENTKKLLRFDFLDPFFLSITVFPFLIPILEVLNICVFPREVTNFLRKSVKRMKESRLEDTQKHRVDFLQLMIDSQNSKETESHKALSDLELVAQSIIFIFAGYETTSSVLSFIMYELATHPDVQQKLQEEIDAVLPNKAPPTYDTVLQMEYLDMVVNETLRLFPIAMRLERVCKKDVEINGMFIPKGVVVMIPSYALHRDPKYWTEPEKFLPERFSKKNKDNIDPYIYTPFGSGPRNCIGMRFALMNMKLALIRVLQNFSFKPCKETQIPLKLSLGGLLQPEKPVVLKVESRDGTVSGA
Sequence of DNA dC->dU-editing enzyme APOBEC-3G (Homo sapiens) (Q9HC16 whole entry, looked up): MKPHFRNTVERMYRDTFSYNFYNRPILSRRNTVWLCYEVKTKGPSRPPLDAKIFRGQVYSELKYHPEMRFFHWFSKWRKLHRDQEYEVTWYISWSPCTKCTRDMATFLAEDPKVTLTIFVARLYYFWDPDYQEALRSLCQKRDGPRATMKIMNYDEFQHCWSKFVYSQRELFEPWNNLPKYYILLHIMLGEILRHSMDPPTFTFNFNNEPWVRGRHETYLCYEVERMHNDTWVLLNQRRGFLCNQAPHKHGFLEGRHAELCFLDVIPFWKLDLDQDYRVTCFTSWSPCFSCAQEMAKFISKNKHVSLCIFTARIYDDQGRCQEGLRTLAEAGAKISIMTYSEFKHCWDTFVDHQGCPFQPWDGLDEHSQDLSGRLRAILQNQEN

With `CCCN(C/C=C\I)[C@@H]1CCc2ccc(O)cc2C1`, the Potency in experiment [1] was 25.1 µM (active); in experiment [2], greater than 46 µM; in experiment [3], greater than 46 µM. In addition, in [4], the compound was classed as inactive.

Turning to `C=CCc1ccc(OC)c(OC)c1`, in experiment [5], the activation is 0.141%.

As for `COc1ccc(N)cc1`, the Potency entry in experiment [6] and in experiment [7] was “inactive” throughout.

Take `CCCCCCCC(=O)Cl`: in [8], the activation is -0.835%. The Potency result in experiment [7] is “inactive”.

In the case of `CC(C)CN1CC[C@@]2(CCCN(C(=O)Oc3ccccc3)C2)C1`, the Potency is greater than 11.4 µM in experiment [9] and greater than 46 µM in [3]. For the same compound, the compound was classed as inactive in experiment [10] and in [11]. The Potency entry in [12] and in experiment [6] was “inactive” each time.

On to `c1ccc(CN2CCCC3(CCNCC3)C2)cc1`, for which the Potency is greater than 11.4 µM in [9] and greater than 46 µM in [3]. Besides, the result in experiment [10] and in experiment [11] was inactive. Moreover, the Potency result in [1] and in [12] was “inactive” throughout.

Consider `Clc1ccc(CO[C@@H](Cn2ccnc2)c2ccc(Cl)cc2Cl)cc1`, for which the call in experiment [10] and in experiment [11] was inactive. In addition, the Potency entry in experiment [6] is “inactive”.

`C=CC(C)=O`: in experiment [8], the activation was 0.254%.

As to `CC(C)CN1CCCC2(CCN(C(=O)Oc3ccccc3)CC2)C1`, the Potency in experiment [9] was greater than 11.4 µM; in experiment [3], greater than 46 µM. Further, the result in experiment [10] was inactive. In addition, the Potency result in experiment [12] and in [6] was “inactive” throughout.

Take `NC(CO)Cc1ccccc1` (stereo unspecified): the Potency result in experiment [13], in experiment [14] and in [15] was “inactive” in each case.

In the case of `C=CC(C)(CCC=C(C)C)OC(C)=O` (stereo unspecified), in [5], the activation is -2.23%.

For `C=CC1CC=CCC1` (stereo unspecified), the activation in experiment [8] was 0.91% and -0.814%.

Regarding `CCN(CC)c1ccccc1`, the figures for the activation in experiment [16], in experiment [5] and in experiment [8] were 12.2%, -2.77% and -0.976%, respectively. Moreover, in experiment [17], the Potency result was “inactive”.

In the case of `C[N+](C)(C)Cc1ccccc1`, the activation in [5] is -0.315% and 0.14%. Besides, the Potency entry in experiment [7] is “inactive”.

For `CCCSC(=O)Cl`, the activation in experiment [5] is 0.0371%. Besides, the Potency entry in experiment [7] was “inactive”.

Turning to `CCN1C[C@@]2(COC)[C@H]3[C@@H](OC)[C@H]4C1[C@@]3([C@H](OC)C[C@@H]2O)[C@H]1C[C@@]2(O)[C@@H](OC(=O)c3ccccc3)[C@@H]1[C@@]4(OC(C)=O)[C@H](O)[C@@H]2OC`, the outcome in experiment [10] and in experiment [11] was inactive. The Potency entry in [1], in experiment [12] and in experiment [15] was “inactive” each time. In addition, the activity change, negative = inhibition in experiment [18] was -22.7%.

In the case of `CC[C@@H]1CN2CC[C@@H]1C[C@H]2[C@H](O)c1ccnc2ccc(OC)cc12`, the Potency result in experiment [15] was “inactive”. Moreover, the compound was classed as inactive in experiment [4].
